In the supplement of paper PMC4466140:

target: AgAbp1; experiment: SPOT peptide array binding signal intensity (averaged, normalized) (arbitrary units (background-subtracted, floor 0; scale differs between SH3 domains)); higher = stronger binding of the SH3 domain to the peptide
In short: (§1)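 The binding signal is the normalized, background-subtracted spot intensity averaged over replicates; its arbitrary units differ between domains. It was obtained by incubating 10 μg/ml GST-fused SH3 domains from four yeast species overnight at 4°C in TBS-based blocking buffer on cellulose membranes with synthetic 15-mer peptides, cysteines replaced by serines, then detecting with anti-GST antibody, HRP anti-mouse secondary and luminol.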

Binder	SPOT peptide array binding signal intensity
NLDRSKISLPDFDDE	4.5

target: AgBbc1; experiment: as above
In short: as §1

Binder	SPOT peptide array binding signal intensity
NLDRSKISLPDFDDE	0.75

target: AgBem1-D1; experiment: as above
In short: as §1

Binder	SPOT peptide array binding signal intensity
NLDRSKISLPDFDDE	5.5

target: AgBzz1-D1; experiment: as above
In short: as §1

Binder	SPOT peptide array binding signal intensity
NLDRSKISLPDFDDE	26

target: AgBzz1-D2; experiment: as above
In short: as §1

Binder	SPOT peptide array binding signal intensity
NLDRSKISLPDFDDE	14

target: AgCyk3; experiment: as above
In short: as §1

Binder	SPOT peptide array binding signal intensity
NLDRSKISLPDFDDE	≤ 0

target: AgFus1; experiment: as above
In short: as §1

Binder	SPOT peptide array binding signal intensity
NLDRSKISLPDFDDE	42

target: AgHof1; experiment: as above
In short: as §1

Binder	SPOT peptide array binding signal intensity
NLDRSKISLPDFDDE	11.5

target: AgHse1; experiment: as above
In short: as §1

Binder	SPOT peptide array binding signal intensity
NLDRSKISLPDFDDE	716

target: AgLsb1; experiment: as above
In short: as §1

Binder	SPOT peptide array binding signal intensity
NLDRSKISLPDFDDE	≤ 0

target: AgLsb4; experiment: as above
In short: as §1

Binder	SPOT peptide array binding signal intensity
NLDRSKISLPDFDDE	18

target: AgMyo5; experiment: as above
In short: as §1

Binder	SPOT peptide array binding signal intensity
NLDRSKISLPDFDDE	≤ 0

target: AgNbp2; experiment: as above
In short: as §1

Binder	SPOT peptide array binding signal intensity
NLDRSKISLPDFDDE	4

target: AgRvs167; experiment: as above
In short: as §1

Binder	SPOT peptide array binding signal intensity
NLDRSKISLPDFDDE	7

target: AgSho1; experiment: as above
In short: as §1

Binder	SPOT peptide array binding signal intensity
NLDRSKISLPDFDDE	11.5

target: AgSla1-D1-D2; experiment: as above
In short: as §1

Binder	SPOT peptide array binding signal intensity
NLDRSKISLPDFDDE	≤ 0

target: AgSla1-D3; experiment: as above
In short: as §1

Binder	SPOT peptide array binding signal intensity
NLDRSKISLPDFDDE	≤ 0

target: CaAbp1-D1; experiment: as above
In short: as §1

Binder	SPOT peptide array binding signal intensity
NLDRSKISLPDFDDE	33.5

target: CaAbp1-D2; experiment: as above
In short: as §1

Binder	SPOT peptide array binding signal intensity
NLDRSKISLPDFDDE	26

target: CaBbc1; experiment: as above
In short: as §1

Binder	SPOT peptide array binding signal intensity
NLDRSKISLPDFDDE	8

target: CaBem1-D1; experiment: as above
In short: as §1

Binder	SPOT peptide array binding signal intensity
NLDRSKISLPDFDDE	4

target: CaBzz1-D1; experiment: as above
In short: as §1

Binder	SPOT peptide array binding signal intensity
NLDRSKISLPDFDDE	31

target: CaBzz1-D2; experiment: as above
In short: as §1

Binder	SPOT peptide array binding signal intensity
NLDRSKISLPDFDDE	2.5

target: CaCyk3; experiment: as above
In short: as §1

Binder	SPOT peptide array binding signal intensity
NLDRSKISLPDFDDE	≤ 0

target: CaFus1; experiment: as above
In short: as §1

Binder	SPOT peptide array binding signal intensity
NLDRSKISLPDFDDE	283

target: CaHof1; experiment: as above
In short: as §1

Binder	SPOT peptide array binding signal intensity
NLDRSKISLPDFDDE	1.5

target: CaHse1; experiment: as above
In short: as §1

Binder	SPOT peptide array binding signal intensity
NLDRSKISLPDFDDE	21

target: CaLsb1; experiment: as above
In short: as §1

Binder	SPOT peptide array binding signal intensity
NLDRSKISLPDFDDE	≤ 0

target: CaLsb4; experiment: as above
In short: as §1

Binder	SPOT peptide array binding signal intensity
NLDRSKISLPDFDDE	≤ 0

target: CaMyo5; experiment: as above
In short: as §1

Binder	SPOT peptide array binding signal intensity
NLDRSKISLPDFDDE	6.25

target: CaNbp2; experiment: as above
In short: as §1

Binder	SPOT peptide array binding signal intensity
NLDRSKISLPDFDDE	193

target: CaRvs167; experiment: as above
In short: as §1

Binder	SPOT peptide array binding signal intensity
NLDRSKISLPDFDDE	1.33

target: CaRvs167-3; experiment: as above
In short: as §1

Binder	SPOT peptide array binding signal intensity
NLDRSKISLPDFDDE	1.25

target: CaSho1; experiment: as above
In short: as §1

Binder	SPOT peptide array binding signal intensity
NLDRSKISLPDFDDE	74.5

target: CaSla1-D1-D2; experiment: as above
In short: as §1

Binder	SPOT peptide array binding signal intensity
NLDRSKISLPDFDDE	≤ 0

target: CaSla1-D3; experiment: as above
In short: as §1

Binder	SPOT peptide array binding signal intensity
NLDRSKISLPDFDDE	≤ 0

target: ScAbp1; experiment: as above
In short: as §1

Binder	SPOT peptide array binding signal intensity
NLDRSKISLPDFDDE	11

target: ScBbc1; experiment: as above
In short: as §1

Binder	SPOT peptide array binding signal intensity
NLDRSKISLPDFDDE	1.5

target: ScBem1-D1; experiment: as above
In short: as §1

Binder	SPOT peptide array binding signal intensity
NLDRSKISLPDFDDE	1

target: ScBzz1-D1; experiment: as above
In short: as §1

Binder	SPOT peptide array binding signal intensity
NLDRSKISLPDFDDE	39.5

target: ScBzz1-D2; experiment: as above
In short: as §1

Binder	SPOT peptide array binding signal intensity
NLDRSKISLPDFDDE	18

target: ScCyk3; experiment: as above
In short: as §1

Binder	SPOT peptide array binding signal intensity
NLDRSKISLPDFDDE	16

target: ScFus1; experiment: as above
In short: as §1

Binder	SPOT peptide array binding signal intensity
NLDRSKISLPDFDDE	34

target: ScHof1; experiment: as above
In short: as §1

Binder	SPOT peptide array binding signal intensity
NLDRSKISLPDFDDE	2

target: ScHse1; experiment: as above
In short: as §1

Binder	SPOT peptide array binding signal intensity
NLDRSKISLPDFDDE	1260

target: ScLsb1; experiment: as above
In short: as §1

Binder	SPOT peptide array binding signal intensity
NLDRSKISLPDFDDE	≤ 0

target: ScLsb2; experiment: as above
In short: as §1

Binder	SPOT peptide array binding signal intensity
NLDRSKISLPDFDDE	≤ 0

target: ScLsb3; experiment: as above
In short: as §1

Binder	SPOT peptide array binding signal intensity
NLDRSKISLPDFDDE	≤ 0

target: ScLsb4; experiment: as above
In short: as §1

Binder	SPOT peptide array binding signal intensity
NLDRSKISLPDFDDE	3

target: ScMyo3; experiment: as above
In short: as §1

Binder	SPOT peptide array binding signal intensity
NLDRSKISLPDFDDE	3.5

target: ScMyo5; experiment: as above
In short: as §1

Binder	SPOT peptide array binding signal intensity
NLDRSKISLPDFDDE	4

target: ScNbp2; experiment: as above
In short: as §1

Binder	SPOT peptide array binding signal intensity
NLDRSKISLPDFDDE	28

target: ScPex13; experiment: as above
In short: as §1

Binder	SPOT peptide array binding signal intensity
NLDRSKISLPDFDDE	≤ 0

target: ScRvs167; experiment: as above
In short: as §1

Binder	SPOT peptide array binding signal intensity
NLDRSKISLPDFDDE	0.167

target: ScSho1; experiment: as above
In short: as §1

Binder	SPOT peptide array binding signal intensity
NLDRSKISLPDFDDE	87.5

target: ScSla1-D1-D2; experiment: as above
In short: as §1

Binder	SPOT peptide array binding signal intensity
NLDRSKISLPDFDDE	≤ 0

target: ScSla1-D3; experiment: as above
In short: as §1

Binder	SPOT peptide array binding signal intensity
NLDRSKISLPDFDDE	1

target: SpAbp1-D1; experiment: as above
In short: as §1

Binder	SPOT peptide array binding signal intensity
NLDRSKISLPDFDDE	11

target: SpBbc1; experiment: as above
In short: as §1

Binder	SPOT peptide array binding signal intensity
NLDRSKISLPDFDDE	≤ 0

target: SpBzz1-D1; experiment: as above
In short: as §1

Binder	SPOT peptide array binding signal intensity
NLDRSKISLPDFDDE	14.5

target: SpBzz1-D2; experiment: as above
In short: as §1

Binder	SPOT peptide array binding signal intensity
NLDRSKISLPDFDDE	≤ 0

target: SpCyk3; experiment: as above
In short: as §1

Binder	SPOT peptide array binding signal intensity
NLDRSKISLPDFDDE	≤ 0

target: SpHof1; experiment: as above
In short: as §1

Binder	SPOT peptide array binding signal intensity
NLDRSKISLPDFDDE	11.5

target: SpHof1-2; experiment: as above
In short: as §1

Binder	SPOT peptide array binding signal intensity
NLDRSKISLPDFDDE	4

target: SpHof1-3; experiment: as above
In short: as §1

Binder	SPOT peptide array binding signal intensity
NLDRSKISLPDFDDE	70

target: SpHse1; experiment: as above
In short: as §1

Binder	SPOT peptide array binding signal intensity
NLDRSKISLPDFDDE	983

target: SpLsb1; experiment: as above
In short: as §1

Binder	SPOT peptide array binding signal intensity
NLDRSKISLPDFDDE	≤ 0

target: SpLsb4; experiment: as above
In short: as §1

Binder	SPOT peptide array binding signal intensity
NLDRSKISLPDFDDE	≤ 0

target: SpMyo1; experiment: as above
In short: as §1

Binder	SPOT peptide array binding signal intensity
NLDRSKISLPDFDDE	9

target: SpNbp2; experiment: as above
In short: as §1

Binder	SPOT peptide array binding signal intensity
NLDRSKISLPDFDDE	16

target: SpPex13; experiment: as above
In short: as §1

Binder	SPOT peptide array binding signal intensity
NLDRSKISLPDFDDE	≤ 0

target: SpRvs167; experiment: as above
In short: as §1

Binder	SPOT peptide array binding signal intensity
NLDRSKISLPDFDDE	0.5

target: SpSla1-D1-D2; experiment: as above
In short: as §1

Binder	SPOT peptide array binding signal intensity
NLDRSKISLPDFDDE	≤ 0

target: SpSla1-D3; experiment: as above
In short: as §1

Binder	SPOT peptide array binding signal intensity
NLDRSKISLPDFDDE	≤ 0
